In all, about 290,000 compounds went through this assay and about 3,000 (1%) were called active. The rule behind the calls is not given here. For the sample, actives were picked, then their nearest neighbours and some compounds at random.
Biological target: Polyadenylate-binding protein 1 (Homo sapiens) (UniProt P11940)
Assay: blockers of PABP interaction with poly(A) – biochemical, fluorescence polarization, uHTS, primary screen (AID 2014);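 note: calls also rest on retests at 20 µM and on dose response follow-up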
Details: PABP-poly(A) RNA binding, stronger effect = higher value

Polyadenylate-binding protein 1 (Homo sapiens), sequence (P11940 whole entry, looked up): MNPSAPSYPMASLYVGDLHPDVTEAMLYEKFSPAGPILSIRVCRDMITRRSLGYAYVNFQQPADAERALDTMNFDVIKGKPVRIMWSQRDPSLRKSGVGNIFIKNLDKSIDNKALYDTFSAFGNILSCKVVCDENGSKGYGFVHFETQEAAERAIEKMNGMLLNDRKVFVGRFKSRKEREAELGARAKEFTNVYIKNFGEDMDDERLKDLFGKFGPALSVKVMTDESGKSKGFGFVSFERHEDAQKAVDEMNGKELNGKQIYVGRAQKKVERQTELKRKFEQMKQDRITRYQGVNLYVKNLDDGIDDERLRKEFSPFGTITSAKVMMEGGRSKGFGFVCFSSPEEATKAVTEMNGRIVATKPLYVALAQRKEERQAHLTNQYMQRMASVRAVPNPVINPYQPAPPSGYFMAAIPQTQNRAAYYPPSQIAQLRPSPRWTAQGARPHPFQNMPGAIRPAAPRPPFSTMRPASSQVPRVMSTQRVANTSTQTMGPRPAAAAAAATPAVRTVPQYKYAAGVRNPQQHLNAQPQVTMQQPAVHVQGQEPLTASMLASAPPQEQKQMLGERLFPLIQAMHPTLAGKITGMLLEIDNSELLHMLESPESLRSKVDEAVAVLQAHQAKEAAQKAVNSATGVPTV

`CCNc1nc2[nH]c(=O)c3c(c2s1)OC(N)=C(C#N)C3c1cccs1` (stereo unspecified) was tested. Which inhibition (at 35 µM) did it give?
The inhibition was 68.5% (active).

`CCN(CC)C(=O)c1ccc(NC(=O)c2sccc2-c2ccccc2)cc1` was tested. Which inhibition (at 35 µM) did it give?
Its inhibition is -2.6% (inactive).

Which inhibition (at 35 µM) does the source give for `COc1ccccc1OC(=O)c1ccc(C)c(S(=O)(=O)N2CCOCC2)c1` here?
The inhibition was -7% (inactive).

How did the inhibition (at 35 µM) turn out when `O=C1NC(=O)N(Cc2ccco2)C(=O)/C1=C\c1cccn1CCOc1ccccc1` was run?
Its inhibition is 10.9% (inactive).

How did the inhibition (at 35 µM) turn out when `O=c1c2ccccc2nc(-c2ccco2)n1-c1ccc(Br)cn1` was run?
Its inhibition is 5.1% (inactive).

For `CCN(CC)C(=O)Oc1ccc(NC(=O)N2CCOCC2)cc1`, which inhibition (at 35 µM) is on record?
The inhibition was 2.1% (inactive).

`CC(=O)Nc1ccc(C(=O)C(Cc2ccccc2)N(C)C)cc1` (stereo unspecified) was tested. Which inhibition (at 35 µM) did it give?
The inhibition was -3.6% (inactive).

With `O=[N+]([O-])c1cnc2ccc3ccccc3c2c1` as the compound, how does the inhibition (at 35 µM) read?
Its inhibition is 3.3% (inactive).

How did the inhibition (at 35 µM) turn out when `Cc1cccc(NC(=O)N2CC3CC(C2)c2cccc(=O)n2C3)c1` (stereo unspecified) was run?
Its inhibition is -0.3% (inactive).

With `Cc1cccc(N2C(=O)NC(=O)/C(=C\c3cnn(-c4ccccc4)c3)C2=O)c1` as the compound, how does the inhibition (at 35 µM) read?
Its inhibition is -12.4% (inactive).

For `c1ccc(CCNC2CCCCCC2)cc1`, which inhibition (at 35 µM) is on record?
Its inhibition is 8.2% (inactive).

`COc1ccc(CNCCc2c[nH]c3ccccc23)cc1OC` was tested. Which inhibition (at 35 µM) did it give?
Its inhibition is 11.6% (inactive).

For `Oc1cc2c(cc1CN1CCN(c3ccccc3)CC1)OCO2`, which inhibition (at 35 µM) is on record?
Its inhibition is 2% (inactive).

How did the inhibition (at 35 µM) turn out when `CCCCC(=O)N/N=C/c1c(O)n(-c2ccccc2)c(=O)[nH]c1=O` was run?
The inhibition was 5.3% (inactive).

Which inhibition (at 35 µM) does the source give for `CCN1CCN(Cc2cc(OC)c3c(c2)OCO3)CC1` here?
The inhibition was 16.4% (inactive).

How did the inhibition (at 35 µM) turn out when `O=C(N/N=C/c1c(O)n(Cc2ccccc2)c(=O)[nH]c1=O)c1ccccc1` was run?
The inhibition was 15% (active).

What about the inhibition (confirmation repeats, at 20 µM) of the same compound?
Its inhibition is 81.4%.

With `CN(C)C(=O)Oc1ccc2c(c1)O/C(=C\c1ccccc1)C2=O` as the compound, how does the inhibition (at 35 µM) read?
Its inhibition is -6.7% (inactive).

Which inhibition (at 35 µM) does the source give for `C=CCN1C(=O)NC(=O)/C(=C/c2ccc(OCC(=O)Nc3ccc(C)cc3)cc2)C1=O` here?
Its inhibition is 8.1% (inactive).

How did the inhibition (at 35 µM) turn out when `O=C1NC(=O)N(CCc2ccc(F)cc2)C(=O)/C1=C/C=C/c1ccccc1` was run?
Its inhibition is -13.4% (inactive).

Which results are given for `O=C1CC(=O)N(Cc2ccccc2)C(=O)N1CCCCCCN1C(=O)CC(=O)N(Cc2ccccc2)C1=O`?
inhibition (at 35 µM): 25.8% (active); inhibition (confirmation repeats, at 20 µM): 112%

With `O=c1[nH]c(=O)n(CCc2ccccc2)c(O)c1/C=N/N1CCOCC1` as the compound, how does the inhibition (at 35 µM) read?
Its inhibition is -1.6% (inactive).

For `c1ccc(CC2CCCCN2)cc1` (stereo unspecified), which inhibition (at 35 µM) is on record?
Its inhibition is 1.7% (inactive).

Which inhibition (at 35 µM) does the source give for `CC(=O)c1c(O)n(C2CCCCCC2)c(=O)[nH]c1=O` here?
Its inhibition is 75.6% (active).

Which inhibition (at 35 µM) does the source give for `CC(C)n1c(=O)c(C=Nc2ccc(Br)cc2)c(O)n(Cc2ccco2)c1=O` here?
Its inhibition is 6% (active).

And the inhibition (confirmation repeats, at 20 µM)?
The inhibition was 52%.

With `COc1ccc(CNCCc2ccc3c(c2)OCO3)c(OC)c1OC` as the compound, how does the inhibition (at 35 µM) read?
Its inhibition is 11.3% (inactive).

What does the source list for `COc1ccc(CN2C(=O)NC(=O)/C(=C\c3ccc(OC)c(OC)c3OC)C2=O)cc1`?
inhibition (at 35 µM): 66.4% (inactive); inhibition (confirmation repeats, at 20 µM): 6.1%

What does the source list for `O=c1c2ccccc2nc(/C=C/c2ccco2)n1-c1ccccc1O`?
inhibition (at 35 µM): 43.7% (active); inhibition (confirmation repeats, at 20 µM): 54.4%

With `CC1CCC(N(C)C2CCN(C)CC2)CC1` (stereo unspecified) as the compound, how does the inhibition (at 35 µM) read?
The inhibition was 10.9% (inactive).

Which inhibition (at 35 µM) does the source give for `CC(C)c1ccc(OCC(=O)N2CCCN(C)CC2)cc1` here?
Its inhibition is -0.5% (inactive).

How did the inhibition (at 35 µM) turn out when `CCN(CC)CCOC(=O)c1cc2cc(COC)ccc2o1` was run?
Its inhibition is 70.7% (active).

With `CN(C)S(=O)(=O)c1cc(C(=O)N2CCC(C(=O)O)(c3ccccc3)CC2)ccc1Cl` as the compound, how does the inhibition (at 35 µM) read?
The inhibition was 7.1% (inactive).

How did the inhibition (at 35 µM) turn out when `O=C1NC(=O)N(c2ccccc2)C(=O)/C1=C/c1ccc([N+](=O)[O-])s1` was run?
The inhibition was 40.1% (inactive).

What about the inhibition (confirmation repeats, at 20 µM) of the same compound?
Its inhibition is 30.8%.

Which inhibition (at 35 µM) does the source give for `COc1ccc2[nH]c3c(c2c1)CCN[C@H]3C` here?
Its inhibition is 7.6% (inactive).

For `O=C(NC(=S)N1C[C@H]2C[C@H](C1)c1cccc(=O)n1C2)c1ccc(F)cc1`, which inhibition (at 35 µM) is on record?
Its inhibition is 2.2% (inactive).

What does the source list for `Cc1cc(/C=C2/C(=O)NC(=O)N(Cc3ccco3)C2=O)c(C)n1-c1ccc(C(=O)O)cc1`?
inhibition (at 35 µM): 47.1% (inactive); inhibition (confirmation repeats, at 20 µM): 23.1%

How did the inhibition (at 35 µM) turn out when `COc1ccc(N2C(=O)/C(=C/c3ccco3)C(=O)NC2=S)cc1` was run?
The inhibition was 38.7% (active).

And the inhibition (confirmation repeats, at 20 µM)?
The inhibition was 73.3%.

What does the source list for `CC1(C)Cc2c(C#N)c(N3CCNCC3)nc(-c3ccco3)c2CS1`?
inhibition (at 35 µM): 47.2% (active); inhibition (confirmation repeats, at 20 µM): 59.2%

`N#CC1=C(N)Oc2c(c(=O)oc3ccccc23)C1c1ccccc1OC(=O)c1cccs1` (stereo unspecified) was tested. Which inhibition (at 35 µM) did it give?
Its inhibition is -4.4% (inactive).

How did the inhibition (at 35 µM) turn out when `COc1cccc(C(=O)N2C[C@H]3C[C@@H](C2)c2cccc(=O)n2C3)c1` was run?
Its inhibition is 1.4% (inactive).

For `COc1cccc(OC)c1C(=O)NC(=S)N1C[C@H]2C[C@H](C1)c1cccc(=O)n1C2`, which inhibition (at 35 µM) is on record?
The inhibition was 13.3% (inactive).

For `O=c1c2ccccc2nc(/C=C/c2ccc(F)cc2)n1-c1ccccc1O`, which inhibition (at 35 µM) is on record?
Its inhibition is -9.7% (inactive).

What does the source list for `COc1cccc(N2C(=O)NC(=O)/C(=C\c3ccc([N+](=O)[O-])s3)C2=O)c1`?
inhibition (at 35 µM): -6.1% (active); inhibition (confirmation repeats, at 20 µM): 95.4%

`CN(C)c1ccc(/C=C2\CC3C4CC=C5CC(O)CCC5(C)C4CCC3(C)C2=O)cc1` (stereo unspecified) was tested. Which inhibition (at 35 µM) did it give?
The inhibition was 53.3% (active).

And the inhibition (confirmation repeats, at 20 µM)?
The inhibition was 93.6%.

Which inhibition (at 35 µM) does the source give for `Cn1c(O)c(C=Nc2ccc3c(c2)CCC3)c(=O)n(C)c1=O` here?
Its inhibition is -0.7% (inactive).

With `O=C(O)c1ccccc1NC(=O)C1C2CCC(O2)C1C(=O)O` (stereo unspecified) as the compound, how does the inhibition (at 35 µM) read?
Its inhibition is -8.7% (inactive).

How did the inhibition (at 35 µM) turn out when `CC(C)(C)c1ccc(CN2C(=O)CN=C(c3ccccc3)c3ccccc32)cc1` was run?
The inhibition was 12.1% (inactive).

How did the inhibition (at 35 µM) turn out when `Cc1ccc(C2CN(C)CC2C(=O)c2ccc(F)cc2)cc1` (stereo unspecified) was run?
Its inhibition is 3.1% (inactive).

`O=C(O)COc1ccccc1/C=C1\C(=O)NC(=O)N(CCC2=CCCCC2)C1=O` was tested. Which inhibition (at 35 µM) did it give?
Its inhibition is 53.5% (active).

With `COCCNC(=O)CN1C2CCC1CC(O)(c1cccnc1)C2` (stereo unspecified) as the compound, how does the inhibition (at 35 µM) read?
The inhibition was 14.6% (inactive).

Which inhibition (at 35 µM) does the source give for `CN1CCC(OC(=O)c2cccc(F)c2)CC1` here?
The inhibition was -7.8% (inactive).

For `CCC(=NCCc1ccccc1)c1c(O)n(C2CCCCC2)c(=O)[nH]c1=O`, which inhibition (at 35 µM) is on record?
The inhibition was -9.2% (inactive).

Which inhibition (at 35 µM) does the source give for `O=C(Cc1ccc(Cl)cc1)NCCN1CCN(C(=O)Cc2ccc(Cl)cc2)CC1` here?
The inhibition was 3.1% (inactive).

Which inhibition (at 35 µM) does the source give for `CN(C)CCN(CC1CCCN(Cc2ccccc2F)C1)C(=O)Cc1ccc(F)c(F)c1` (stereo unspecified) here?
Its inhibition is 0.6% (inactive).

`O=C(N/N=C/c1c(O)n(C2CC2)c(=S)[nH]c1=O)c1ccccc1` was tested. Which inhibition (at 35 µM) did it give?
The inhibition was 0.6% (inactive).

Which inhibition (at 35 µM) does the source give for `O=C(CN1CCCC1=O)NCCc1ccccc1` here?
The inhibition was -2.9% (inactive).

For `COc1ccccc1NC(=O)N1C[C@@H]2C[C@@H](C1)c1cccc(=O)n1C2`, which inhibition (at 35 µM) is on record?
The inhibition was -1.1% (inactive).

For `CC(=NCC1CCCO1)c1c(O)n(-c2ccccc2)c(=O)[nH]c1=O` (stereo unspecified), which inhibition (at 35 µM) is on record?
Its inhibition is -3.4% (inactive).

Which inhibition (at 35 µM) does the source give for `COc1ccc(Br)cc1CNCCc1cccc(Cl)c1` here?
The inhibition was 3.3% (inactive).

How did the inhibition (at 35 µM) turn out when `O=C(N/N=C/c1c(O)n(C2CC2)c(=S)[nH]c1=O)c1ccccc1Cl` was run?
The inhibition was 31% (inactive).

With `O=c1[nH]c(=O)n(CCc2ccc(F)cc2)c(O)c1/C=N/N1CCCCC1` as the compound, how does the inhibition (at 35 µM) read?
Its inhibition is -15% (inactive).

With `CN(C)CCCN=Cc1c(O)n(Cc2ccco2)c(=O)[nH]c1=O` as the compound, how does the inhibition (at 35 µM) read?
Its inhibition is 3% (inactive).

Which inhibition (at 35 µM) does the source give for `COc1ccc(N=Cc2c(O)n(C)c(=O)[nH]c2=O)cc1` here?
Its inhibition is -8.6% (inactive).

With `O=c1[nH]c(=O)n(Cc2ccccc2)c(O)c1/C=N/Nc1c(F)c(F)c(F)c(F)c1F` as the compound, how does the inhibition (at 35 µM) read?
Its inhibition is 71% (active).

For `Cc1c(Oc2cc(NN3CCCCC3)c([N+](=O)[O-])cc2[N+](=O)[O-])cccc1[N+](=O)[O-]`, which inhibition (at 35 µM) is on record?
The inhibition was 2.3% (inactive).

With `CCN1C(=O)C(=Cc2c(C)n(CC(=O)NCC3CCCO3)c3ccccc23)C(=O)N(CC)C1=S` (stereo unspecified) as the compound, how does the inhibition (at 35 µM) read?
The inhibition was -3.1% (inactive).

Source: PubChem BioAssay AID2014 (Sanford-Burnham Center for Chemical Genomics, 2009)
